# Test results as given in PubChem BioAssay.
# Activity calls are given as the source filed them. Unless noted, the rule behind the calls is not given here.
# Tests used:
# [1] = compound effects on lung adenocarcinoma cell viability – A549, calcein-AM fluorescence, 48 h, basal, profiling panel (AID 1162); conditions: higher = more signal; note: test concentration not given here
# [2] = compound effects on differentiated 3T3-L1 adipocyte viability – cell-based, 3T3-L1 adipocytes, calcein-AM fluorescence, 48 h, basal, profiling panel (AID 1163); conditions: 3T3-L1 adipocytes viability, higher = more signal; note: test concentration not given here
# [3] = compound effects on hepatocellular carcinoma cell viability – HepG2, calcein-AM fluorescence, 48 h, basal, profiling panel (AID 1164); conditions: higher = more signal; note: test concentration not given here
# [4] = compound effects on multiple myeloma cell viability – MM1S, calcein-AM fluorescence, 48 h, basal, profiling panel (AID 1165); conditions: higher = more signal; note: test concentration not given here
# [5] = calcein-AM signal in unstimulated myeloma cells – cell-based, calcein-AM fluorescence, 48 h, PK04 Diversity Set, profiling panel (AID 1166); conditions: RPMI8226 myeloma viability, higher = more signal;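 note: cells grown under basal conditions without added stimulus; test concentration not given here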
# [6] = JC-1 mitochondrial signal, unstimulated HepG2 cells – cell-based, JC-1 fluorescence, 24 h, 100 nL compound, profiling panel (AID 1167); conditions: HepG2 mitochondrial potential, higher = more signal; note: test concentration not given here
# [7] = JC-1 mitochondrial signal, unstimulated adipocytes – cell-based, JC-1 fluorescence, 3T3-L1 adipocytes, 24 h, 100 nL compound, profiling panel (AID 1168); conditions: JC-1 mitochondrial fluorescence, higher = more signal, called active from +8 up or from −8 down; note: test concentration not given here
# [8] = JC-1 mitochondrial signal, unstimulated myeloma cells – cell-based, JC-1 fluorescence, RPMI8226, 24 h, 100 nL compound, profiling panel (AID 1169); conditions: JC-1 mitochondrial potential fluorescence, higher = more signal; note: test concentration not given here
# [9] = JC-1 mitochondrial signal, unstimulated MM1S myeloma – cell-based, JC-1 fluorescence, 24 h, 100 nL compound, profiling panel (AID 1170); conditions: MM1S mitochondrial potential, higher = more signal; note: test concentration not given here
# [10] = resazurin metabolic signal in A549 cells – cell-based, resazurin fluorescence, 24 h, PK04 Diversity Set, profiling panel (AID 1171); conditions: A549 viability, higher = more signal, called active from +8 up or from −8 down; note: test concentration not given here
# [11] = resazurin metabolic signal in HepG2 cells – cell-based, resazurin fluorescence, 24 h, PK04 Diversity Set, profiling panel (AID 1172); conditions: HepG2 viability, higher = more signal; note: test concentration not given here
# [12] = budding yeast growth changes without added modifier – OD600, strain BY4716, 24 h, basal condition, primary screen (AID 1173); conditions: S. cerevisiae BY4716 growth, OD600, 24 h; higher = more signal, called active from +8 up or from −8 down
# [13] = viability profiling in MM1S myeloma cells – cell-based, resazurin fluorescence, basal, 24 h, PK04 Diversity Set, profiling panel (AID 1174); conditions: higher = more signal, called active from +8 up or from −8 down; note: test concentration not given here
# [14] = target: Dihydroorotate dehydrogenase (quinone), mitochondrial (Plasmodium falciparum (isolate 3D7)) (UniProt Q08210); assay: inhibition of P. falciparum DHODH – biochemical, C-terminal His tag, absorbance 600 nm, primary screen (AID 1175); conditions: PfDHODH enzyme, DCIP absorbance 600 nm; higher = more signal, called active from +8 up or from −8 down;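 note: recombinant parasite enzyme with a five histidine tag at its C terminus; test concentration not given here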
# Dihydroorotate dehydrogenase (quinone), mitochondrial (Plasmodium falciparum (isolate 3D7)), sequence (Q08210 whole entry, looked up): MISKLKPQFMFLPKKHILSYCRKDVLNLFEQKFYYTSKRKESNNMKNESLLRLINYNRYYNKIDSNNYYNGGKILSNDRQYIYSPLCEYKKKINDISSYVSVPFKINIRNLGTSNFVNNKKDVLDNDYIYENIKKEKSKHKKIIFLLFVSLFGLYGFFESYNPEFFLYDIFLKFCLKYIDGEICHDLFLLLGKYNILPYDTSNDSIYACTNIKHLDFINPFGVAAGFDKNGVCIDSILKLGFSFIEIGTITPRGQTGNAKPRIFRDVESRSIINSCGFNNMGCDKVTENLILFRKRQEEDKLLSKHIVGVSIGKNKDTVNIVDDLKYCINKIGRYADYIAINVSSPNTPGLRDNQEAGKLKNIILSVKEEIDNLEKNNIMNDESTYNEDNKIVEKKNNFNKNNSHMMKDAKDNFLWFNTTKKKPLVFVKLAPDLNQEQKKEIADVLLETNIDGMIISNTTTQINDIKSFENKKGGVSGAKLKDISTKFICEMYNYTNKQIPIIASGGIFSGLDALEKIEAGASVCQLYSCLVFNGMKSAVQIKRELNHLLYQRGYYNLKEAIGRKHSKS
# [15] = inhibition of PAO1 biofilm formation – strain PAO1, LB-PBS medium, absorbance 600 nm, primary screen (AID 1176); note: test concentration not given here; conditions: P. aeruginosa PAO1 growth/biofilm, A600, 12 h; higher = more signal
# [16] = growth modulation of vineyard yeast isolate – strain RM11-1a, OD600, basal, 24 h, primary screen (AID 1177);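 note: cultures grown under basal conditions with no added stressor; test concentration not given here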; conditions: S. cerevisiae RM11-1a growth, OD600, 24 h; higher = more signal, called active from +8 up or from −8 down
# [17] = growth of efflux-deficient E. coli DRC39 – strain DRC39, OD650, 24 h, E. coli filamentation inducers, primary screen (AID 1178);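 note: growth measured as culture turbidity by optical density at 650 nm; test concentration not given here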; conditions: E. coli DRC39 acrAB, higher = more signal, called active from +8 up or from −8 down
# [18] = growth of efflux-deficient E. coli DRC39 – strain DRC39, OD650, 48 h, E. coli filamentation inducers, primary screen (AID 1179);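 note: screen aims at cell division blockers that make cells filament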; conditions: E. coli DRC39 delta-acrAB growth, higher = more signal, called active from +8 up or from −8 down
# [19] = viability profiling in RPMI8226 myeloma cells – cell-based, resazurin fluorescence, basal, 24 h, PK04 Diversity Set, profiling panel (AID 1180); conditions: higher = more signal;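 note: RPMI8826 multiple myeloma cell line at 5000 cells per well; test concentration not given here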
# [20] = target: E3 ubiquitin-protein ligase XIAP (Homo sapiens) (UniProt P98170); assay: small molecules binding XIAP protein – biophysical, small-molecule microarray, fluorescence 635 nm, primary screen (AID 1181); conditions: higher = more signal;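 note: score merges 667 nm emission and signal to noise over triplicate slides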
# E3 ubiquitin-protein ligase XIAP (Homo sapiens), sequence (P98170 whole entry, looked up): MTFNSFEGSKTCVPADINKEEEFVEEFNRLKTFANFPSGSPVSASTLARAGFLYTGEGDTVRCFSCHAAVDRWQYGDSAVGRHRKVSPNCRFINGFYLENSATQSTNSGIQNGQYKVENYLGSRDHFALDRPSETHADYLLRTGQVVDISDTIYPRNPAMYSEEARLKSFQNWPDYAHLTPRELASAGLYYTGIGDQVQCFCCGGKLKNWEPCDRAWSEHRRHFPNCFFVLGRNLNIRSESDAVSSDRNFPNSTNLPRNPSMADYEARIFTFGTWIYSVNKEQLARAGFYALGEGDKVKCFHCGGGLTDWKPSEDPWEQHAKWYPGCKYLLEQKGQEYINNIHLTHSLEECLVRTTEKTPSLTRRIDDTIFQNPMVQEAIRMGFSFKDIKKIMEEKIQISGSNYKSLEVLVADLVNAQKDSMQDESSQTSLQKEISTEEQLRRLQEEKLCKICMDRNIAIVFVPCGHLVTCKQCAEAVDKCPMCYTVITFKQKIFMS
Compound,z-score [1],z-score [2],z-score [3],z-score [4],z-score [5],z-score [6],z-score [7],z-score [8],z-score [9],z-score [10],z-score [11],z-score [12],z-score [13],composite z-score [14],z-score [15],z-score [16],z-score [17],z-score [18],z-score [19],composite z-score [20]
CN1C(=O)C2C=CC(C(O)C(C)(C)C)N(Nc3ccccc3)C2C1=O (stereo not given),-0.398,-1.31,0.19,0.235,-1.08,-1.16,-0.398 (inactive),-0.476,-0.178,-0.463 (inactive),-0.376,0.66 (inactive),-0.281 (inactive),-0.702 (inactive),0.695 (inactive),0.0609 (inactive),-0.568 (inactive),0.108 (inactive),-0.444,0.621
C=C(CCCC)/C(=C/C[C@@H](OC(=O)c1ccncc1)c1ccc(CO)o1)c1cc(C(=O)OC)ccc1OC,1.25,-0.1,0.743,-2.63,-2.58,0.0818,-0.239 (inactive),-0.812,-2.01,-0.269 (inactive),0.116,-0.973 (inactive),-0.864 (inactive),-5.02 (inactive),0.847 (inactive),-0.513 (inactive),1.15 (inactive),0.84 (inactive),-0.466,0.508
O=[N+]([O-])c1ccc(C[n+]2ccc(CCCO)cc2)o1,-0.38,1.01,-0.405,-0.41,-2.35,-1.07,-0.266 (inactive),-0.614,0.5,-0.77 (inactive),-1.32,-7.77 (inactive),-1.27 (inactive),0.403 (inactive),0.0214 (inactive),0.379 (inactive),-1.4 (inactive),-0.841 (inactive),-0.211,0.905
COCCn1c(C(=O)N2CCCC2)cc2c1C[C@H]1CN(C(=O)c3ccccc3)[C@@](Cc3ccc(OC)cc3)(C(=O)OC)[C@@H]21,0.476,0.238,1.35,0.776,0.426,2.71,0.0944 (inactive),0.00347,-0.828,-0.253 (inactive),-0.818,-0.35 (inactive),-0.716 (inactive),-1.79 (inactive),0.576 (inactive),-0.944 (inactive),-0.0628 (inactive),0.763 (inactive),-0.939,0.232
C[n+]1ccc2ccc(O)cc2c1,-0.274,0.509,-1.33,0.653,-1.91,-0.774,-0.917 (inactive),1.03,-0.723,-0.733 (inactive),0.0027,-1.06 (inactive),0.242 (inactive),-0.843 (inactive),-0.131 (inactive),0.582 (inactive),0.0452 (inactive),-0.0896 (inactive),-0.654,0.473
O=C1O[C@@H](c2ccccc2)[C@@H](c2ccccc2)N2[C@@H](c3ccccc3OCCO)[C@]3(C(=O)Nc4ccc(C#CC5(O)CCCCCC5)cc43)[C@@H](C(=O)NC[C@H](O)c3ccccc3)[C@H]12,-0.724,0.737,-3.6,-3.31,-4.17,-1.14,0.986 (inactive),-0.935,-1.98,-2.91 (inactive),-2.02,0.934 (inactive),-7.38 (inactive),-0.516 (inactive),1.66 (inactive),2.41 (inactive),-0.0933 (inactive),-0.0241 (inactive),-7.19,0.0264
C=C(/C(=C/C[C@@H](OC(=O)c1ccncc1)c1ccc(CO)o1)c1cc(C(=O)OC)ccc1OC)C(C)C,0.621,-0.619,0.486,-2.99,-2.18,0.654,-0.369 (inactive),-0.688,-1.97,-0.0675 (inactive),-0.512,-0.128 (inactive),-0.51 (inactive),-1.49 (inactive),0.519 (inactive),-0.0289 (inactive),0.885 (inactive),0.64 (inactive),-0.533,-0.187
COCCOC(=O)N1C(=O)[C@@]2(c3cc(C#CCCO)ccc31)[C@H](C(=O)NC[C@H](O)c1ccccc1)[C@H]1C(=O)O[C@H](c3ccccc3)[C@H](c3ccccc3)N1[C@@H]2c1ccc(OCCO)cc1,-0.339,1.22,-0.981,-0.97,-0.304,-1.25,0.623 (inactive),-0.8,-0.904,1.21 (inactive),0.76,0.757 (inactive),0.857 (inactive),-0.689 (inactive),1.75 (inactive),1.21 (inactive),0.696 (inactive),-0.567 (inactive),1.43,0.275
CC(C)N1C(=O)c2ccccc2[C@](C)(C(=O)NC2CC2)[C@@H]1c1ccc(CO)cc1,-0.778,-0.415,0.176,0.0418,0.27,1.57,0.343 (inactive),0.747,-0.847,0.688 (inactive),0.989,-0.708 (inactive),0.192 (inactive),-0.231 (inactive),-0.342 (inactive),0.382 (inactive),0.783 (inactive),1.5 (inactive),0.798,-0.0536
